# Reference: paper PMC7862700, “An all-to-all approach to the identification of sequence-specific readers for epigenetic DNA modifications on cytosine”
# Experiments:
# Test in all cases: DAPPL (digital affinity profiling via proximity ligation, sequencing); 10 mM Tris-HCl pH 7.5, 50 mM NaCl, 1 mM DTT, 4% glycerol, room temperature, 30 min; GST-TFs on glutathione beads, 16-mer random dsDNA library, 0.1% formaldehyde crosslink after washing; high values mean tight binding
# Conditions in all cases: protein: recombinant; tags: N-terminal GST; dsDNA, one strand shown
# [1] = molecular target: T1, ERF (Homo sapiens, UniProt P50548 1-548)
# T1 sequence: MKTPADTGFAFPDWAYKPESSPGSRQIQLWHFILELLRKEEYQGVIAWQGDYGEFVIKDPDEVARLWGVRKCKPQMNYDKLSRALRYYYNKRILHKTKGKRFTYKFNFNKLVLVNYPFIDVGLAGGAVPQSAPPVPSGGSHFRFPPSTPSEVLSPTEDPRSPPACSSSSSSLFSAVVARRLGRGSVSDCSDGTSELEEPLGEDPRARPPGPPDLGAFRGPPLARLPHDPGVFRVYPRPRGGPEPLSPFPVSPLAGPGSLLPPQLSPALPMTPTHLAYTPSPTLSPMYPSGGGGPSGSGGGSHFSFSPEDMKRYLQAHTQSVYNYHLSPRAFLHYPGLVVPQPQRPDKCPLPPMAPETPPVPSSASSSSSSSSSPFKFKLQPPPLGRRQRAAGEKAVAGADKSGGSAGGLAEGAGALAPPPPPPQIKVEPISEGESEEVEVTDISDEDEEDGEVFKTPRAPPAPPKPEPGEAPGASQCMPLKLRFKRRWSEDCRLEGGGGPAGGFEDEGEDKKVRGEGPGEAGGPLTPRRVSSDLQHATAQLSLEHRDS
# Outline: (§1)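 Sequencing on an Illumina NextSeq500 followed washing, crosslinking with 0.1% formaldehyde, proximity ligation (BsaI/T4 ligase, 1 h, 37 °C) and PCR amplification of pools that had been incubated for 30 min at room temperature with 200 nmole of a random double-stranded 16-mer DNA library in Tris/NaCl/DTT/glycerol buffer. Each pool held DNA-barcoded human transcription factors, expressed in yeast as GST fusions and captured on glutathione beads, plus a tag-only sample. Binding signal is a hexamer's read frequency for a factor divided by its frequency in the tag-only sample.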
# [2] = molecular target: T2, ETV3L (Homo sapiens, UniProt Q6ZN32 1-361)
# T2 sequence: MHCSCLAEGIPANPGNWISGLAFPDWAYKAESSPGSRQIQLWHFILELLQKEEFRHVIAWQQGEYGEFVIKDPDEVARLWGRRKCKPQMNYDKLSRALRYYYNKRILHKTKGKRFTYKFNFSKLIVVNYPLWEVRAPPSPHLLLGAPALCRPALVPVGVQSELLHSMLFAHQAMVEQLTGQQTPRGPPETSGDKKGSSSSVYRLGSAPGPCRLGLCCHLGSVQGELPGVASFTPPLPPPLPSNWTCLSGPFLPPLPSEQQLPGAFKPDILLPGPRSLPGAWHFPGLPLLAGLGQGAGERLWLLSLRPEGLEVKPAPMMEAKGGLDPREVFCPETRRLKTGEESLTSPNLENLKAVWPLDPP
# Outline: as §1
# [3] = molecular target: T3, ETS2 (Homo sapiens, UniProt P15036 1-469)
# T3 sequence: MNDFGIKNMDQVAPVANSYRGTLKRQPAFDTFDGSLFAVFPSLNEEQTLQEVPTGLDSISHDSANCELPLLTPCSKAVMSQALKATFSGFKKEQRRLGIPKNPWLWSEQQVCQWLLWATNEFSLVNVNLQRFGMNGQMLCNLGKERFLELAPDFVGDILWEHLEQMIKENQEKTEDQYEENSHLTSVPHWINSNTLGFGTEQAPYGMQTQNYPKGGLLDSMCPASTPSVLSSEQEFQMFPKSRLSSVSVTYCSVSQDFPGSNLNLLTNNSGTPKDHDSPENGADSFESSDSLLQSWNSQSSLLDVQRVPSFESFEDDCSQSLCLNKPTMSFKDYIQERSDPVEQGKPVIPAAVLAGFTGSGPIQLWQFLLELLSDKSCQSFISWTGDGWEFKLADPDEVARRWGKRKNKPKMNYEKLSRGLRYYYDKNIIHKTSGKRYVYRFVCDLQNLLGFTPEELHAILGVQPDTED
# Outline: as §1
# [4] = molecular target: T4, SPDEF (Homo sapiens, UniProt O95238 1-335)
# T4 sequence: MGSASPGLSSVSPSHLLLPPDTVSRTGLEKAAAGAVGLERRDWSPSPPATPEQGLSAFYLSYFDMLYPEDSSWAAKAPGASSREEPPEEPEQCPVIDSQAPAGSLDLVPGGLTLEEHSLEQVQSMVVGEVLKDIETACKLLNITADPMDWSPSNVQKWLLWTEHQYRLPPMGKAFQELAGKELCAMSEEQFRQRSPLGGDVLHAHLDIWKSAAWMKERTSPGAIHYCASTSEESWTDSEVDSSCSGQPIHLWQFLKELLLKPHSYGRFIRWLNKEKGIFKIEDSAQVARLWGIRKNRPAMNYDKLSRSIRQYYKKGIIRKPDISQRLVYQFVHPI
# Outline: as §1
# [5] = molecular target: T5, ETV7 (Homo sapiens, UniProt Q9Y603 1-341)
# T5 sequence: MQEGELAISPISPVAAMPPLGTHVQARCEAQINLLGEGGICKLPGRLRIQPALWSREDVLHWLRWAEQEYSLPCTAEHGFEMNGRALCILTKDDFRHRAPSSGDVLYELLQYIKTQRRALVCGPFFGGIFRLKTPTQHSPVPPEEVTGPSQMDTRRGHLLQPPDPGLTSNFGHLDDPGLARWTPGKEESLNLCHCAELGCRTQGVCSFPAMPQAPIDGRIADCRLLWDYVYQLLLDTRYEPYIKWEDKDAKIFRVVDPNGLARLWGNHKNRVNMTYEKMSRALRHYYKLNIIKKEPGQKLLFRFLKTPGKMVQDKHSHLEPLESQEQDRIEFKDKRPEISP
# Outline: as §1
# [6] = molecular target: T6, ELF5 (Homo sapiens, UniProt Q9UKW6-2 1-255)
# T6 sequence: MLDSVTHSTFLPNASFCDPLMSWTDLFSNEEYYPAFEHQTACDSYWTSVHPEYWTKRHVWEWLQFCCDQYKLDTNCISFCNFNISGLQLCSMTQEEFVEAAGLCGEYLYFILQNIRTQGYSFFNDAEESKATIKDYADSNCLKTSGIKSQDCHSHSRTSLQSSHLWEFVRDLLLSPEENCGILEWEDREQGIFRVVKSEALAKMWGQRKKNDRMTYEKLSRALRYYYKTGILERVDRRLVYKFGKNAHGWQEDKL
# Outline: as §1
# [7] = molecular target: T7, ETV3 (Homo sapiens, UniProt P41162-2 1-143)
# T7 sequence: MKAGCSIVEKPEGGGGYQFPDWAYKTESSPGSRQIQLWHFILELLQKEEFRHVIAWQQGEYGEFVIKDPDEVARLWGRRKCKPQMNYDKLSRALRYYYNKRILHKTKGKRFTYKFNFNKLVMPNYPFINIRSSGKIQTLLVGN
# Outline: as §1
# [8] = molecular target: ETV6 (Homo sapiens, UniProt P41212 1-452)
# Outline: as §1
# ETV6, sequence (P41212 whole entry): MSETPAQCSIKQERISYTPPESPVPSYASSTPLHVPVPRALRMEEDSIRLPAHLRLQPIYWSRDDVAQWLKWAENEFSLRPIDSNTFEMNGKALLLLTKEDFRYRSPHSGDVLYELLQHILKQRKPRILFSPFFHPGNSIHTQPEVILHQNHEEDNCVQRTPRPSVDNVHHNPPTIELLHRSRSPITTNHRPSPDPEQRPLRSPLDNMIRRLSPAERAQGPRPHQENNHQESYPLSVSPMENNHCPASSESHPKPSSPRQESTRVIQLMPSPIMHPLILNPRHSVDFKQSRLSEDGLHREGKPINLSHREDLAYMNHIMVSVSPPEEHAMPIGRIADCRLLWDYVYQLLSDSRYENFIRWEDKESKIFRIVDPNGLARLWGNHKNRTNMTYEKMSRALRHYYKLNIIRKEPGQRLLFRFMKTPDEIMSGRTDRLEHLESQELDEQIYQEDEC
Sequence,binding signal [1],binding signal [2],binding signal [3],binding signal [4],binding signal [5],binding signal [6],binding signal [7],binding signal [8]
ATGGCC,"1.27 fold enrichment (6-mer frequency, TF over GST control)","1.32 fold enrichment (6-mer frequency, TF over GST control)","1.37 fold enrichment (6-mer frequency, TF over GST control)","1.32 fold enrichment (6-mer frequency, TF over GST control)","1.44 fold enrichment (6-mer frequency, TF over GST control)","1.32 fold enrichment (6-mer frequency, TF over GST control)","1.39 fold enrichment (6-mer frequency, TF over GST control)","1.34 fold enrichment (6-mer frequency, TF over GST control)"
CCTTAC,"1.32 fold enrichment (6-mer frequency, TF over GST control)","1.26 fold enrichment (6-mer frequency, TF over GST control)","1.3 fold enrichment (6-mer frequency, TF over GST control)","1.33 fold enrichment (6-mer frequency, TF over GST control)","1.36 fold enrichment (6-mer frequency, TF over GST control)","1.69 fold enrichment (6-mer frequency, TF over GST control)","1.31 fold enrichment (6-mer frequency, TF over GST control)","1.28 fold enrichment (6-mer frequency, TF over GST control)"
CGTACT,"1.27 fold enrichment (6-mer frequency, TF over GST control)","1.1 fold enrichment (6-mer frequency, TF over GST control)","1.23 fold enrichment (6-mer frequency, TF over GST control)","1.11 fold enrichment (6-mer frequency, TF over GST control)","1.1 fold enrichment (6-mer frequency, TF over GST control)","1.2 fold enrichment (6-mer frequency, TF over GST control)","1.2 fold enrichment (6-mer frequency, TF over GST control)","1.2 fold enrichment (6-mer frequency, TF over GST control)"
AATCTT,"1.26 fold enrichment (6-mer frequency, TF over GST control)","1.38 fold enrichment (6-mer frequency, TF over GST control)","1.41 fold enrichment (6-mer frequency, TF over GST control)","1.27 fold enrichment (6-mer frequency, TF over GST control)","1.31 fold enrichment (6-mer frequency, TF over GST control)","1.43 fold enrichment (6-mer frequency, TF over GST control)","1.31 fold enrichment (6-mer frequency, TF over GST control)","1.31 fold enrichment (6-mer frequency, TF over GST control)"
